± gives the standard deviation of the averaged measurements.
Columns and labels:
MDA-MB-231 [1] = experiment: cell viability relative to vehicle unstimulated control (fraction); higher = more viable cells; settings: pre-treatment time: 18 h then 24 h IFNg/TNF
MDA-MB-231 [2] = experiment: kynurenine production, fold change vs DMSO IFNg/TNF control; higher = more kynurenine produced (less inhibition); settings: pre-treatment time: 18 h then 24 h IFNg/TNF
Procedure, shortened: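 In 96-well plates, MDA-MB-231 cells (7 × 10^4/well) were given 24 h to settle, pre-treated for 18 h with each natural product in 0.1% DMSO, and stimulated for 24 h with IFNγ (1 U/ml) and TNF (6.25 ng/ml) at 37°C. Supernatants were processed with trichloroacetic acid and p-dimethylaminobenzaldehyde and read at 492 nm against 0–100 μM standards. In the first screening round, kynurenine production, as fold change over same-plate cytokine-stimulated vehicle wells, was averaged over duplicate plates.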
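For cell viability relative to vehicle unstimulated control in this document: viability of the cells left after supernatant collection, read with Deep Blue dye added for 4 h, as absorbance at 570 nm minus 600 nm.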

Structure (SMILES)	cell viability (MDA-MB-231 [1])	kynurenine production (MDA-MB-231 [2])
CN1CCC[C@@H]1CC(=O)C[C@@H]1CCCN1C [Cuscohygrine] (compound dose: 10 uM)	0.977 ± 0.14	0.962 ± 0.027
C[C@@H]1CC[C@H]2[C@@H](C)C(=O)O[C@@H]3O[C@@]4(C)CC[C@@H]1[C@]32O4 [Deoxyartemisinin] (compound dose: 10 uM)	1.28 ± 0.3	0.8521 ± 0.0034
CC1(C)CC[C@]2(CO)CC[C@]3(C)C(=CC[C@@H]4[C@@]5(C)CC[C@H](O)C(C)(C)[C@@H]5CC[C@]43C)[C@@H]2C1 [Erythrodiol] (compound dose: 10 uM)	1.08 ± 0.031	0.842 ± 0.14
C=C(C)[C@@H]1CC[C@]2(C(=O)O)CC[C@]3(C)[C@H](CC[C@@H]4[C@@]5(C)CC[C@H](O)C(C)(C)[C@@H]5CC[C@]43C)[C@@H]12 [Betulinic acid] (compound dose: 10 uM)	0.993 ± 0.044	0.949 ± 0.051
C=C1CCC[C@]2(C)C[C@@H]3OC(=O)C(C)=C3C[C@@H]12 [Atractylenolide II] (compound dose: 10 uM)	1.03 ± 0.018	1.06 ± 0.041
C=C1C(OC(C)=O)C(OC(C)=O)C(OC(=O)c2cccnc2)C(C)(C)C=CC(C)C(OC(C)=O)C2(O)CC(C)(OC(C)=O)C(OC(=O)c3ccccc3)C2C1OC(C)=O (stereo unspecified) [Pepluanin A] (compound dose: 10 uM)	1.11 ± 0.017	0.806 ± 0.06
C[C@@H]1CC[C@H]2C(C)(C)[C@H]3C[C@@]12CC[C@@]3(C)O [Cedrol] (compound dose: 10 uM)	0.977 ± 0.06	1.06 ± 0.019
C/C1=C\CC[C@]23O[C@H]2[C@@H](OC3=O)c2c(C)coc2C1 [Linderane] (compound dose: 10 uM)	0.985 ± 0.032	0.942 ± 0.096
CC(CCC(OC1OC(CO)C(O)C(O)C1OC1OC(CO)C(O)C(O)C1O)C(C)(C)O)C1CCC2(C)C3CC=C4C(CCC(O)C4(C)C)C3(C)C(O)CC12C (stereo unspecified) [Mogroside II-A] (compound dose: 10 uM)	1.05 ± 0.069	0.693 ± 0.08
C/C1=C/CC[C@H](C)C(=O)C[C@@H](C(C)C)C(=O)C1 [Curdione] (compound dose: 10 uM)	0.926 ± 0.015	1.02 ± 0.059
CC(=O)OC1C2C(OC(=O)c3ccccc3)C(C)CC2(OC(C)=O)C(=O)C(C)=CC2C(CCC13CO3)C2(C)C (stereo unspecified) [Euphorbia factor L25] (compound dose: 10 uM)	1.057 ± 0.0038	0.911 ± 0.07
C=C(C)[C@@H]1CC[C@]2(C)CC[C@]3(C)[C@H](CC[C@@H]4[C@@]5(C)CC[C@H](O)C(C)(C)[C@@H]5CC[C@]43C)[C@@H]12 [Lupeol] (compound dose: 2 uM)	0.861 ± 0.041	0.921 ± 0.085
O[C@H]1[C@H]2c3cc4c(cc3CN3CCC(=C[C@@H]1O)[C@H]23)OCO4 [Lycorine chloride] (compound dose: 10 uM)	0.582 ± 0.056	0.184 ± 0.072
CC(C)=CCCC(C)CCO (stereo unspecified) [Citronellol] (compound dose: 10 uM)	1.03 ± 0.057	0.845 ± 0.25
C[C@H](CC[C@@H](O[C@@H]1O[C@H](CO)[C@@H](O)[C@H](O)[C@H]1O)C(C)(C)O)[C@H]1CC[C@@]2(C)[C@@H]3CC=C4[C@@H](CC[C@H](O[C@@H]5O[C@H](CO)[C@@H](O)[C@H](O)[C@H]5O)C4(C)C)[C@]3(C)[C@H](O)C[C@]12C [Mogroside IIe] (compound dose: 10 uM)	0.984 ± 0.089	0.934 ± 0.29
CC(=O)O[C@H]1CC/C(C)=C/CC/C(C)=C/C[C@]2(C(C)C)CC[C@@]1(C)O2 [Incensole Acetate] (compound dose: 10 uM)	1.11 ± 0.01	0.941 ± 0.18
CC1=CC[C@@H](C(C)(C)O)CC1 [α-Terpineol] (compound dose: 10 uM)	1.02 ± 0.059	0.896 ± 0.0054
C=C1C(=O)O[C@H]2[C@H]1CC/C(C)=C/CC[C@@]1(C)O[C@@H]21 [Parthenolide] (compound dose: 10 uM)	0.933 ± 0.034	0.309 ± 0.064
C[C@@H]1O[C@@H](O[C@H]2[C@H](O[C@H]3CC[C@]4(C)[C@H]5CC=C6[C@@H]7CC(C)(C)CC[C@]7(C(=O)O)CC[C@@]6(C)[C@]5(C)CC[C@H]4C3(C)C)OC[C@H](O[C@@H]3O[C@H](CO)[C@@H](O)[C@H](O)[C@H]3O)[C@@H]2O)[C@H](O)[C@H](O)[C@H]1O [Hederacolchiside A1] (compound dose: 10 uM)	0.221 ± 0.013	0.396 ± 0.15

Structure (SMILES)	cell viability (MDA-MB-231 [1])	kynurenine production (MDA-MB-231 [2])
C[C@@H]1O[C@@H](O[C@H]2[C@H](Oc3cc(O)c4c(c3)O[C@H](c3ccc(O)cc3)CC4=O)O[C@H](CO)[C@@H](O)[C@@H]2O)[C@H](O)[C@H](O)[C@H]1O [Naringin] (compound dose: 10 uM)	1.02 ± 0.015	1.15 ± 0.036
C/C1=C\C(=O)c2c(C)coc2C/C(C)=C/CC1 [Furanodienone] (compound dose: 10 uM)	0.949 ± 0.065	0.759 ± 0.13
CC(=O)O[C@@]1(C)C[C@@H](O)[C@]2(O)C=CO[C@@H](O[C@@H]3O[C@H](CO)[C@@H](O)[C@H](O)[C@H]3O)[C@@H]21 [8-O-Acetylharpagide] (compound dose: 10 uM)	0.9 ± 0.067	0.906 ± 0.076
CC(=O)O[C@]12C[C@H](C)[C@H](OC(=O)/C=C/c3ccccc3)[C@@H]1/C=C(/CO)CC[C@H]1[C@@H](/C=C(\C)C2=O)C1(C)C [Euphorbia factor L22] (compound dose: 10 uM)	1.11 ± 0.047	0.964 ± 0.092
CC(=O)OCC1=CO[C@@H](OC(=O)CC(C)C)[C@H]2C1=C[C@H](OC(=O)CC(C)(C)OC(C)=O)[C@]21CO1 [Acevaltrate] (compound dose: 10 uM)	0.474 ± 0.047	0.171 ± 0.011
CC(C)C1=CC(=O)C(C)(C2C(O)CC3(C)C4CC=C5C(CCC(OC6OC(CO)C(O)C(O)C6OC6OC(C)C(O)C(O)C6O)C5(C)C)C4(C)C(=O)CC23C)O1 (stereo unspecified) [Picfeltarraenin IB] (compound dose: 10 uM)	1.02 ± 0.067	0.771 ± 0.23
C[C@@H]1CC[C@]2(C(=O)O[C@@H]3O[C@H](CO)[C@@H](O)[C@H](O)[C@H]3O)CC[C@]3(C)C(=CC[C@@H]4[C@@]5(C)CC[C@H](O)[C@@](C)(CO)[C@@H]5CC[C@]43C)[C@@H]2[C@]1(C)O [Pedunculoside] (compound dose: 10 uM)	0.967 ± 0.074	1 ± 0.29
O=C(O)/C=C/c1ccccc1O [O-coumaric acid] (compound dose: 10 uM)	0.976 ± 0.097	0.9916 ± 0.006
C=C(C)C1CC=C(C)[C@@H](O)C1 (stereo partly specified) [Carveol] (compound dose: 10 uM)	1.07 ± 0.081	0.801 ± 0.38
C=C(C)[C@@H]1CC[C@]2(C(=O)O[C@@H]3O[C@H](CO[C@@H]4O[C@H](CO)[C@@H](O[C@@H]5O[C@@H](C)[C@H](O)[C@@H](O)[C@H]5O)[C@H](O)[C@H]4O)[C@@H](O)[C@H](O)[C@H]3O)CC[C@]3(C)[C@H](CC[C@@H]4[C@@]5(C)CC[C@H](O[C@@H]6OC[C@H](O)[C@H](O)[C@H]6O[C@@H]6O[C@@H](C)[C@H](O)[C@@H](O)[C@H]6O)[C@@](C)(CO)[C@@H]5CC[C@]43C)[C@@H]12 [Pulchinenoside C] (compound dose: 10 uM)	0.9971 ± 0.0034	1.03 ± 0.18
C=C[C@]1(C)CC[C@@H](C(=C)C)C[C@H]1C(=C)C [β-Elemene] (compound dose: 10 uM)	0.939 ± 0.071	0.8 ± 0.11
O[C@H]1[C@H]2c3cc4c(cc3CN3CC[C@H](C[C@@H]1O)[C@H]23)OCO4 [Dihydrolycorine] (compound dose: 10 uM)	0.961 ± 0.041	0.723 ± 0.022
CC(C)=CCC[C@H](C)CC=O [(S)-(-)-Citronellal] (compound dose: 10 uM)	1.04 ± 0.05	1.14 ± 0.18
C=C1[C@H](OC(C)=O)[C@@H](OC(C)=O)[C@@H](OC(C)=O)C(C)(C)/C=C/[C@H](C)[C@H](OC(C)=O)[C@@]2(O)C[C@@](C)(OC(C)=O)[C@H](OC(=O)c3ccccc3)[C@@H]2[C@H]1OC(C)=O [Jatrophane 2] (compound dose: 10 uM)	1.08 ± 0.062	0.926 ± 0.049
C[C@@H]1CC[C@]2(C(=O)O[C@@H]3O[C@H](CO)[C@@H](O)[C@H](O)[C@H]3O)CC[C@]3(C)C(=CC[C@@H]4[C@@]5(C)C[C@@H](O)[C@H](O)C(C)(C)[C@@H]5CC[C@]43C)[C@@H]2[C@]1(C)O [Rosamultin] (compound dose: 10 uM)	1 ± 0.077	1.09 ± 0.26
C=C(CC[C@@H](C(=O)O)[C@H]1[C@H](O)C[C@@]2(C)C3=C(CC[C@]12C)[C@@]1(C)CC[C@H](OC(C)=O)C(C)(C)[C@@H]1CC3)C(C)C [Pachymic acid] (compound dose: 10 uM)	0.862 ± 0.1	0.872 ± 0.093
COc1ccc2c(c1O)C(Cc1ccc(O)cc1)[N+](C)(C)CC2 (stereo unspecified) [Oblongine] (compound dose: 10 uM)	0.969 ± 0.037	1.03 ± 0.071
C[C@@H]1C(=O)O[C@H]2C[C@@]34[C@H]5C[C@@H](C(C)(C)C)[C@]36[C@@H](OC(=O)[C@@H]6O)O[C@@]4(C(=O)O5)[C@]21O [Ginkgolide A] (compound dose: 10 uM)	1.03 ± 0.13	1.2 ± 0.084
C[C@@H]1O[C@@H](O[C@H]2[C@H](O[C@H]3CC[C@@]4(C)[C@@H](CC[C@]5(C)[C@@H]4CC=C4[C@@H]6CC(C)(C)CC[C@]6(C(=O)O[C@@H]6O[C@H](CO[C@@H]7O[C@H](CO)[C@@H](O)[C@H](O)[C@H]7O)[C@@H](O)[C@H](O)[C@H]6O)CC[C@]45C)[C@]3(C)CO)OC[C@H](O)[C@@H]2O)[C@H](O)[C@H](O[C@@H]2O[C@H](CO)[C@@H](O[C@@H]3O[C@H](CO)[C@@H](O)[C@H](O)[C@H]3O)[C@H](O)[C@H]2O)[C@H]1O [Macranthoidin B] (compound dose: 10 uM)	0.9895 ± 0.0011	0.787 ± 0.18

From the supplement of paper PMC13094657
